Measurements published in PubChem BioAssay AID1159580 (chemical genetic matrix, 2015).
The campaign covered roughly 5,500 compounds. About 2,000 (36%) were called active. Not shown: some 18% with an inconclusive outcome. Rule as the data show it: active = normalized growth mostly below about 0.91 (no sharp cut-off); inconclusive = no clear call, values can overlap the other calls; inactive = mostly above about 0.92. Some of the results follow.

Assay: chemical genetic growth profiling, strain panel (AID 1159580);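 also: tested at 20 µM; growth read once vehicle control cultures reached saturation at 30 °C; 1 = growth at the plate median or of vehicle wells; lower values mean less growth of the strain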
Details: growth OD
[1] = S. cerevisiae deletion strains, locus YDL101C, strain DUN1, active compounds read low
[2] = S. cerevisiae deletion strains, locus YHR030C, strain SLT2, active compounds read low
[3] = S. cerevisiae deletion strains, locus YAL013W, strain DEP1, active compounds read low
[4] = S. cerevisiae deletion strains, locus YDR150W, strain NUM1, active compounds read low
[5] = S. cerevisiae deletion strains, locus YGR229C, strain SMI1, active compounds read low
[6] = S. cerevisiae deletion strains, locus YNL322C, strain KRE1, active compounds read low
[7] = S. cerevisiae deletion strains, locus YPL241C, strain CIN2, active compounds read low

Measured: normalized growth

O=[N+]([O-])c1cnc(Sc2nnc(SCc3cccc(C(F)(F)F)c3)s2)s1
active: S. cerevisiae deletion strains, locus YAR019C, strain CDC15, active compounds read low 0.098 | S. cerevisiae deletion strains, locus YBL105C, strain PKC1, active compounds read low 0.0818 | S. cerevisiae deletion strains, locus YBR135W, strain CKS1, active compounds read low 0.0984 | S. cerevisiae deletion strains, locus YBR136W, strain MEC1, active compounds read low 0.0945 | S. cerevisiae deletion strains, locus YBR160W, strain CDC28, active compounds read low 0.0963 | S. cerevisiae deletion strains, locus YDL017W, strain CDC7, active compounds read low 0.0822 | S. cerevisiae deletion strains, locus YDL028C, strain MPS1, active compounds read low 0.111 | [1] 0.107 | S. cerevisiae deletion strains, locus YDL108W, strain KIN28, active compounds read low 0.0971 | S. cerevisiae deletion strains, locus YDL132W, strain cdc53, active compounds read low 0.0889 | S. cerevisiae deletion strains, locus YDL214C, strain PRR2, active compounds read low 0.106 | S. cerevisiae deletion strains, locus YDR052C, strain DBF4, active compounds read low 0.0805 | S. cerevisiae deletion strains, locus YDR054C, strain cdc34, active compounds read low 0.0921 | S. cerevisiae deletion strains, locus YDR226W, strain ADK1, active compounds read low 0.0971 | S. cerevisiae deletion strains, locus YDR477W, strain SNF1, active compounds read low 0.101 | S. cerevisiae deletion strains, locus YER123W, strain YCK3, active compounds read low 0.111 | S. cerevisiae deletion strains, locus YER133W, strain GLC7, active compounds read low 0.107 | S. cerevisiae deletion strains, locus YFL009W, strain cdc4, active compounds read low 0.102 | S. cerevisiae deletion strains, locus YFL029C, strain CAK1, active compounds read low 0.098 | S. cerevisiae deletion strains, locus YFR003C, strain YPI1, active compounds read low 0.0893 | S. cerevisiae deletion strains, locus YFR019W, strain FAB1, active compounds read low 0.106 | S. cerevisiae deletion strains, locus YFR028C, strain CDC14, active compounds read low 0.0995 | S. cerevisiae deletion strains, locus YGR040W, strain KSS1, active compounds read low 0.0976 | S. cerevisiae deletion strains, locus YGR052W, strain FMP48, active compounds read low 0.101 | S. cerevisiae deletion strains, locus YGR092W, strain DBF2, active compounds read low 0.0989 | [2] 0.131 | S. cerevisiae deletion strains, locus YHR079C, strain IRE1, active compounds read low 0.0953 | S. cerevisiae deletion strains, locus YHR082C, strain KSP1, active compounds read low 0.13 | S. cerevisiae deletion strains, locus YHR205W, strain SCH9, active compounds read low -0.0106 | S. cerevisiae deletion strains, locus YIL147C, strain SLN1, active compounds read low 0.102 | S. cerevisiae deletion strains, locus YJL095W, strain BCK1, active compounds read low 0.118 | S. cerevisiae deletion strains, locus YJL128C, strain PBS2, active compounds read low 0.0978 | S. cerevisiae deletion strains, locus YJL157C, strain FAR1, active compounds read low 0.0837 | S. cerevisiae deletion strains, locus YJR016C, strain ILV3, active compounds read low 0.0869 | S. cerevisiae deletion strains, locus YJR066W, strain TOR1 (second series), active compounds read low 0.0917 | S. cerevisiae deletion strains, locus YJR066W, strain TOR1, active compounds read low 0.122 | S. cerevisiae deletion strains, locus YKL048C, strain ELM1, active compounds read low 0.111 | S. cerevisiae deletion strains, locus YKL067W, strain YNK1, active compounds read low 0.105 | S. cerevisiae deletion strains, locus YKL101W, strain HSL1, active compounds read low 0.1 | S. cerevisiae deletion strains, locus YKL193C, strain SDS22, active compounds read low 0.0958 | S. cerevisiae deletion strains, locus YKL203C, strain TOR2, active compounds read low 0.111 | S. cerevisiae deletion strains, locus YLR113W, strain HOG1, active compounds read low 0.127 | S. cerevisiae deletion strains, locus YLR133W, strain CKI1, active compounds read low 0.0966 | S. cerevisiae deletion strains, locus YLR403W, strain SFP1, active compounds read low -0.00531 | S. cerevisiae deletion strains, locus YML070W, strain DAK1, active compounds read low 0.103 | S. cerevisiae deletion strains, locus YMR001C, strain CDC5, active compounds read low 0.0974 | S. cerevisiae deletion strains, locus YMR205C, strain PFK2 (second series), active compounds read low 0.101 | S. cerevisiae deletion strains, locus YMR277W, strain FCP1, active compounds read low 0.0974 | S. cerevisiae deletion strains, locus YNL006W, strain LST8, active compounds read low 0.0863 | S. cerevisiae deletion strains, locus YNL020C, strain ARK1, active compounds read low 0.109 | S. cerevisiae deletion strains, locus YNL161W, strain CBK1, active compounds read low 0.0953 | S. cerevisiae deletion strains, locus YNL183C, strain NPR1, active compounds read low 0.093 | S. cerevisiae deletion strains, locus YNL207W, strain RIO2, active compounds read low 0.0918 | S. cerevisiae deletion strains, locus YNL222W, strain SSU72, active compounds read low 0.1 | S. cerevisiae deletion strains, locus YNL307C, strain MCK1 (second series), active compounds read low 0.108 | S. cerevisiae deletion strains, locus YOL078W, strain AVO1, active compounds read low 0.0995 | S. cerevisiae deletion strains, locus YOL136C, strain PFK27, active compounds read low 0.0976 | S. cerevisiae deletion strains, locus YOR061W, strain CKA2, active compounds read low 0.0984 | S. cerevisiae deletion strains, locus YOR119C, strain RIO1, active compounds read low 0.105 | S. cerevisiae deletion strains, locus YOR231W, strain MKK1, active compounds read low 0.0992 | S. cerevisiae deletion strains, locus YOR329C, strain SCD5, active compounds read low 0.0854 | S. cerevisiae deletion strains, locus YPL031C, strain PHO85, active compounds read low 0.103 | S. cerevisiae deletion strains, locus YPL153C, strain RAD53, active compounds read low 0.0944 | S. cerevisiae deletion strains, locus YPL204W, strain HRR25, active compounds read low 0.107 | S. cerevisiae deletion strains, locus YPL209C, strain IPL1, active compounds read low 0.0842 | S. cerevisiae deletion strains, locus YPL256C, strain CLN2, active compounds read low 0.133 | S. cerevisiae deletion strains, locus YPR025C, strain CCL1, active compounds read low 0.0989 | S. cerevisiae deletion strains, locus YPR106W, strain ISR1, active compounds read low 0.0861 | S. cerevisiae deletion strains, locus YPR111W, strain DBF20, active compounds read low 0.0999 | S. cerevisiae deletion strains, strain NNK1, active compounds read low 0.0942 | S. cerevisiae deletion strains, strain TSCII, active compounds read low 0.102

O=[N+]([O-])c1ccccc1SCc1n[nH]c(=S)n1-c1cccc(C(F)(F)F)c1
inactive: [3] 0.973 | S. cerevisiae deletion strains, locus YBR229C, strain ROT2, active compounds read low 0.991 | S. cerevisiae deletion strains, locus YCL061C, strain MRC1, active compounds read low 0.989 | [1] 1 | S. cerevisiae deletion strains, locus YDL134C, strain PPH21, active compounds read low 1.01 | [4] 1.01 | S. cerevisiae deletion strains, locus YEL061C, strain CIN8, active compounds read low 0.969 | S. cerevisiae deletion strains, locus YGR078C, strain PAC10, active compounds read low 0.967 | [5] 0.994 | [2] 1.04 | S. cerevisiae deletion strains, locus YHR087W, strain rtc3, active compounds read low 1.01 | S. cerevisiae deletion strains, locus YJR043C, strain POL32, active compounds read low 0.999 | S. cerevisiae deletion strains, locus YJR075W, strain HOC1, active compounds read low 1.02 | S. cerevisiae deletion strains, locus YKL190W, strain CNB1, active compounds read low 0.974 | S. cerevisiae deletion strains, locus YLR039C, strain RIC1, active compounds read low 0.988 | S. cerevisiae deletion strains, locus YLR058C, strain SHM2 (second series), active compounds read low 0.996 | S. cerevisiae deletion strains, locus YLR085C, strain ARP6, active compounds read low 0.87 | S. cerevisiae deletion strains, locus YLR262C, strain YPT6, active compounds read low 1.01 | S. cerevisiae deletion strains, locus YML094W, strain GIM5, active compounds read low 0.967 | S. cerevisiae deletion strains, locus YMR219W, strain ESC1, active compounds read low 0.992 | S. cerevisiae deletion strains, locus YMR263W, strain SAP30, active compounds read low 1 | S. cerevisiae deletion strains, locus YNL153C, strain GIM3, active compounds read low 1.03 | S. cerevisiae deletion strains, locus YNL298W, strain CLA4 (second series), active compounds read low 0.932 | [6] 0.97 | S. cerevisiae deletion strains, locus YNR030W, strain Alg12, active compounds read low 0.94 | S. cerevisiae deletion strains, locus YOL006C, strain TOP1, active compounds read low 0.886 | S. cerevisiae deletion strains, locus YPL055C, strain LGE1, active compounds read low 0.99 | [7] 0.985 | S. cerevisiae deletion strains, locus YPR135W, strain CTF4, active compounds read low 1.13 | S. cerevisiae strains, strain wild type, active compounds read low 0.975

CC1C(=O)N(C)C(=O)c2nc[nH]c21 (stereo unspecified)
inactive: [3] 0.997 | S. cerevisiae deletion strains, locus YAL040C, strain CLN3, active compounds read low 0.993 | S. cerevisiae deletion strains, locus YCL061C, strain MRC1 (second series), active compounds read low 1 | [4] 1.01 | S. cerevisiae deletion strains, locus YDR363W, strain ESC2, active compounds read low 0.998 | S. cerevisiae deletion strains, locus YER002W, strain NOP16, active compounds read low 1 | [5] 0.992 | S. cerevisiae deletion strains, locus YMR307W, strain GAS1, active compounds read low 0.991 | S. cerevisiae deletion strains, locus YNL128W, strain TEP1, active compounds read low 1 | S. cerevisiae deletion strains, locus YNL175C, strain NOP13, active compounds read low 1 | S. cerevisiae deletion strains, locus YNL197C, strain WHI3, active compounds read low 0.989 | S. cerevisiae deletion strains, locus YNL224C, strain SQS1, active compounds read low 1 | [6] 0.992 | S. cerevisiae deletion strains, locus YOR083W, strain WHI5 (second series), active compounds read low 1.02 | [7] 1
